Data as given in PubChem BioAssay (NCI).
Where “and” joins values, the source holds several entries; their conditions need not be identical. Equal entries are not always repeated. The panel holds about 83,000 compounds, 20% with a hit somewhere; the sample as a whole holds those more often.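 Interpretation: 100, growth as untreated; towards 0, rising growth inhibition; 0, no net growth; 0 to -100, cell death. Compounds scoring below 10 were considered active.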 Calls of active or inactive are those of the source.

Tests used:
Assay in all cases: NCI-60 one-dose screen, 48 h (100 = growth as untreated, 0 = no growth, -100 = all killed)
Conditions in all cases: 10 µM unless noted
NCI-H23 lung = system: NCI-H23 lung
NCI-H226 lung = system: NCI-H226 lung
NCI-H322M lung = system: NCI-H322M lung
NCI-H460 lung = system: NCI-H460 lung
HOP-92 NSCLC = system: HOP-92 NSCLC
NCI-H522 lung = system: NCI-H522 lung
A549/ATCC NSCLC = system: A549/ATCC NSCLC
786-0 renal = system: 786-0 renal
COLO 205 colon = system: COLO 205 colon
DU-145 prostate = system: DU-145 prostate
K-562 leukemia = system: K-562 leukemia
MALME-3M melanoma = system: MALME-3M melanoma
MDA-MB-231 breast = system: MDA-MB-231 breast
RXF 393 renal = system: RXF 393 renal
SF-268 CNS = system: SF-268 CNS
SF-295 CNS = system: SF-295 CNS
SF-539 CNS = system: SF-539 CNS
UACC-257 melanoma = system: UACC-257 melanoma
M14 melanoma = system: M14 melanoma
HOP-62 NSCLC = system: HOP-62 NSCLC

| Compound | growth (NCI-H23 lung) | growth (NCI-H226 lung) | growth (NCI-H322M lung) | growth (NCI-H460 lung) | growth (HOP-92 NSCLC) | growth (NCI-H522 lung) | growth (A549/ATCC NSCLC) | growth (786-0 renal) | growth (COLO 205 colon) | growth (DU-145 prostate) | growth (K-562 leukemia) | growth (MALME-3M melanoma) | growth (MDA-MB-231 breast) | growth (RXF 393 renal) | growth (SF-268 CNS) | growth (SF-295 CNS) | growth (SF-539 CNS) | growth (UACC-257 melanoma) | growth (M14 melanoma) | growth (HOP-62 NSCLC) |
| --- | --- | --- | --- | --- | --- | --- | --- | --- | --- | --- | --- | --- | --- | --- | --- | --- | --- | --- | --- | --- |
| CS(=O)(=O)OCC1NC(=O)C(COS(C)(=O)=O)NC1=O (stereo not given) | 84% (inactive) and 88.5% (inactive) | 96.2% (inactive) and 99.2% (inactive) | 98.8% (inactive) and 103% (inactive) | 102% (inactive) and 95.9% (inactive) | 96.4% (inactive) and 104% (inactive) | 51.3% (inactive) and 50.6% (inactive) | 78.3% (inactive) and 96.4% (inactive) | 97.8% (inactive) and 99.1% (inactive) | 128% (inactive) and 135% (inactive) | 111% (inactive) and 102% (inactive) | 81.6% (inactive) and 104% (inactive) | 98.1% (inactive) and 103% (inactive) | 108% (inactive) and 104% (inactive) | 83.2% (inactive) and 100% (inactive) | 113% (inactive) and 60.2% (inactive) | 133% (inactive) and 102% (inactive) | 106% (inactive) and 97.9% (inactive) | 75.5% (inactive) and 116% (inactive) | 91.8% (inactive) and 93.5% (inactive) | – |
| CC1(C)OC(=O)C(=Cc2ccc(C#N)cc2)C(=O)O1 | 104% (inactive) | 92.6% (inactive) | 113% (inactive) and 103% (inactive) | 107% (inactive) and 101% (inactive) | 87.9% (inactive) | 79% (inactive) and 103% (inactive) | 77.4% (inactive) | 104% (inactive) and 98.1% (inactive) | 103% (inactive) and 105% (inactive) | 109% (inactive) and 107% (inactive) | 101% (inactive) and 96.7% (inactive) | 110% (inactive) and 99.3% (inactive) | 113% (inactive) and 123% (inactive) | 102% (inactive) | 104% (inactive) and 102% (inactive) | 103% (inactive) and 97.7% (inactive) | 111% (inactive) and 105% (inactive) | 72.2% (inactive) and 96.3% (inactive) | – | – |
| COc1ccc(/C=C/C(=O)O)cc1OC | 108% (inactive) and 98.7% (inactive) | 102% (inactive) and 107% (inactive) | 101% (inactive) and 115% (inactive) | 103% (inactive) | 89% (inactive) and 97.1% (inactive) | 102% (inactive) and 84% (inactive) | 99.7% (inactive) and 104% (inactive) | 102% (inactive) and 105% (inactive) | 104% (inactive) and 115% (inactive) | 108% (inactive) and 111% (inactive) | 96.7% (inactive) and 105% (inactive) | 103% (inactive) and 122% (inactive) | 100% (inactive) and 108% (inactive) | 107% (inactive) and 111% (inactive) | 108% (inactive) and 99.3% (inactive) | 107% (inactive) and 105% (inactive) | 102% (inactive) and 105% (inactive) | 104% (inactive) and 102% (inactive) | – | – |
| N#Cc1ccc(/C=C/C(=O)c2ccccc2)cc1 | 100% (inactive) and 95.2% (inactive) | 105% (inactive) and 107% (inactive) | 93.2% (inactive) and 98.2% (inactive) | 78.7% (inactive) and 106% (inactive) | 73.1% (inactive) and 85.7% (inactive) | 83.1% (inactive) | 88.2% (inactive) and 98.7% (inactive) | 102% (inactive) | 81.6% (inactive) and 113% (inactive) | 80.8% (inactive) and 102% (inactive) | -35.8% (active) and 6.11% (active) | 89.2% (inactive) and 110% (inactive) | 103% (inactive) | – | 101% (inactive) | 93.7% (inactive) and 118% (inactive) | 103% (inactive) and 110% (inactive) | 80% (inactive) and 114% (inactive) | 98.6% (inactive) and 102% (inactive) | 96.6% (inactive) and 110% (inactive) |
| CCOC(=O)CN1CCC(C(=O)OCC)CC1 | 102% (inactive) | 107% (inactive) | 124% (inactive) | 108% (inactive) | 92.3% (inactive) | 96.1% (inactive) | 103% (inactive) | 109% (inactive) | 112% (inactive) | 118% (inactive) | 118% (inactive) | 111% (inactive) | 103% (inactive) | 127% (inactive) | 113% (inactive) | 119% (inactive) | 117% (inactive) | 110% (inactive) | 105% (inactive) | – |
| O=C(O)c1cc(=O)[nH]c(=O)[nH]1 | 104% (inactive) and 4.68% (active) | 102% (inactive) and 95% (inactive) | 89.8% (inactive) and 97.5% (inactive) | 111% (inactive) and 91.4% (inactive) | – | 89.7% (inactive) and 18.9% (inactive) | 98.3% (inactive) | 96.5% (inactive) and 103% (inactive) | 99.6% (inactive) and 89.3% (inactive) | 116% (inactive) and 104% (inactive) | 106% (inactive) and 115% (inactive) | 89.1% (inactive) and 116% (inactive) | 97.2% (inactive) and 96.3% (inactive) | 118% (inactive) | 112% (inactive) and 100% (inactive) | 101% (inactive) and 124% (inactive) | 104% (inactive) and 80.5% (inactive) | 103% (inactive) | 102% (inactive) and 111% (inactive) | 115% (inactive) and 107% (inactive) |
| OC(CC(c1ccccc1)c1cccc2ccccc12)(c1ccccc1)c1ccccc1 (stereo not given) | 76.2% (inactive) and 71.1% (inactive) | 77.9% (inactive) and 79.1% (inactive) | 97.5% (inactive) and 105% (inactive) | 89.2% (inactive) and 91.4% (inactive) | 49.5% (inactive) and 58.4% (inactive) | 47.9% (inactive) and 62.7% (inactive) | 73.7% (inactive) and 79.1% (inactive) | 85.7% (inactive) and 79.7% (inactive) | 90.3% (inactive) and 92.4% (inactive) | 108% (inactive) and 103% (inactive) | 92.9% (inactive) and 67.2% (inactive) | 101% (inactive) and 104% (inactive) | 69.4% (inactive) and 71.2% (inactive) | 92.7% (inactive) and 86.7% (inactive) | 84.9% (inactive) and 89.4% (inactive) | 80% (inactive) and 81.3% (inactive) | 94.4% (inactive) and 93.3% (inactive) | 62.8% (inactive) and 85.3% (inactive) | – | – |
| CC(=O)Nc1ccc2oc(=O)ccc2c1 | 101% (inactive) | 96.5% (inactive) | 101% (inactive) | 109% (inactive) | 95% (inactive) | 93.3% (inactive) | 102% (inactive) | 81.6% (inactive) | 107% (inactive) | 100% (inactive) | 64.9% (inactive) | 110% (inactive) | 94.6% (inactive) | 103% (inactive) | 114% (inactive) | 108% (inactive) | 99.1% (inactive) | 104% (inactive) | 100% (inactive) | – |
| O=C(O)c1c2c(nc3ccccc13)Cc1ccccc1-2 | 96.7% (inactive) and 95.7% (inactive) | 115% (inactive) and 95% (inactive) | 119% (inactive) and 87.4% (inactive) | 105% (inactive) and 102% (inactive) | 92.3% (inactive) and 96.5% (inactive) | 113% (inactive) and 104% (inactive) | 97.9% (inactive) and 107% (inactive) | 108% (inactive) and 101% (inactive) | 109% (inactive) and 107% (inactive) | 108% (inactive) and 94.4% (inactive) | 115% (inactive) and 99.1% (inactive) | 105% (inactive) and 86.8% (inactive) | 107% (inactive) and 102% (inactive) | 182% (inactive) and 114% (inactive) | 95.4% (inactive) and 86.9% (inactive) | 104% (inactive) and 81.9% (inactive) | 116% (inactive) and 91.4% (inactive) | 85.8% (inactive) and 103% (inactive) | – | – |
| OCc1cccc(F)c1 | 79.6% (inactive) | 104% (inactive) | 90.2% (inactive) | 41.8% (inactive) | 118% (inactive) | 67.8% (inactive) | 99.3% (inactive) | 103% (inactive) | 90.1% (inactive) | 3.58% (active) | 99.4% (inactive) | 106% (inactive) | 89.6% (inactive) | 67.8% (inactive) | 97.4% (inactive) | 72.3% (inactive) | 111% (inactive) | 101% (inactive) | 94.9% (inactive) | 100% (inactive) |
| S=c1ccc2ccccc2[nH]1 | 107% (inactive) and 101% (inactive) | 90.2% (inactive) and 104% (inactive) | 96.8% (inactive) and 96.2% (inactive) | 107% (inactive) | 86.5% (inactive) and 94.5% (inactive) | 93.3% (inactive) and 89.6% (inactive) | 95.7% (inactive) and 94.4% (inactive) | 107% (inactive) and 106% (inactive) | 94.3% (inactive) and 114% (inactive) | 115% (inactive) and 111% (inactive) | 90.7% (inactive) and 103% (inactive) | 85.9% (inactive) and 98.5% (inactive) | 93.9% (inactive) and 100% (inactive) | 106% (inactive) and 105% (inactive) | 107% (inactive) and 99.7% (inactive) | 104% (inactive) and 109% (inactive) | 97.9% (inactive) and 102% (inactive) | 101% (inactive) and 92.3% (inactive) | – | – |
